# Measurements from PubChem BioAssay AID1159580 (chemical genetic matrix, 2015).
# Screen size: about 5,500 compounds; about 2,000 (36%) were called active. Inconclusive results (about 18%) are left out. The list shows a part of the results. Unmarked numbers belong to inactive results. No stated cut-off is given here; in the data, active means normalized growth mostly below about 0.91 (no sharp cut-off); inconclusive means no clear call, values can overlap the other calls; inactive means mostly above about 0.92.
# Test: chemical genetic growth profiling, strain panel (AID 1159580);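 further: tested at 20 µM; growth read once vehicle control cultures reached saturation at 30 °C; 1 = growth at the plate median or of vehicle wells; lower values mean less growth of the strain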
# Conditions: S. cerevisiae deletion strains, growth OD
smiles,measurement,setting,value
Cc1nc(-c2cccnc2)nc(NCc2ccccc2)c1Cl,normalized growth,"locus YAR019C, strain CDC15, hits give low values",0.943
same,normalized growth,"locus YBL105C, strain PKC1, hits give low values",0.945
same,normalized growth,"locus YBR135W, strain CKS1, hits give low values",0.941
same,normalized growth,"locus YBR136W, strain MEC1, hits give low values",0.919
same,normalized growth,"locus YBR160W, strain CDC28, hits give low values",0.955
same,normalized growth,"locus YDL017W, strain CDC7, hits give low values",0.943
same,normalized growth,"locus YDL028C, strain MPS1, hits give low values",0.926
same,normalized growth,"locus YDL101C, strain DUN1, hits give low values",0.938
same,normalized growth,"locus YDL108W, strain KIN28, hits give low values",0.924
same,normalized growth,"locus YDL132W, strain cdc53, hits give low values",0.939
same,normalized growth,"locus YDL214C, strain PRR2, hits give low values",0.866
same,normalized growth,"locus YDR052C, strain DBF4, hits give low values",0.945
same,normalized growth,"locus YDR054C, strain cdc34, hits give low values",0.933
same,normalized growth,"locus YDR226W, strain ADK1, hits give low values",0.951
same,normalized growth,"locus YDR477W, strain SNF1, hits give low values",0.887
same,normalized growth,"locus YER123W, strain YCK3, hits give low values",0.784
same,normalized growth,"locus YER133W, strain GLC7, hits give low values",0.853
same,normalized growth,"locus YFL009W, strain cdc4, hits give low values",0.932
same,normalized growth,"locus YFL029C, strain CAK1, hits give low values",0.941
same,normalized growth,"locus YFR003C, strain YPI1, hits give low values",0.943
same,normalized growth,"locus YFR019W, strain FAB1, hits give low values",0.946
same,normalized growth,"locus YFR028C, strain CDC14, hits give low values",0.931
same,normalized growth,"locus YGR040W, strain KSS1, hits give low values",0.841
same,normalized growth,"locus YGR052W, strain FMP48, hits give low values",0.937
same,normalized growth,"locus YGR092W, strain DBF2, hits give low values",0.8
same,normalized growth,"locus YHR030C, strain SLT2, hits give low values",0.936
same,normalized growth,"locus YHR079C, strain IRE1, hits give low values",0.887
same,normalized growth,"locus YHR082C, strain KSP1, hits give low values",0.935
same,normalized growth,"locus YHR205W, strain SCH9, hits give low values",0.886
same,normalized growth,"locus YIL147C, strain SLN1, hits give low values",0.929
same,normalized growth,"locus YJL095W, strain BCK1, hits give low values",0.923
same,normalized growth,"locus YJL128C, strain PBS2, hits give low values",0.907
same,normalized growth,"locus YJL157C, strain FAR1, hits give low values",0.877
same,normalized growth,"locus YJR016C, strain ILV3, hits give low values",0.935
same,normalized growth,"locus YJR066W, strain TOR1 (second series), hits give low values",0.884
same,normalized growth,"locus YJR066W, strain TOR1, hits give low values",0.922
same,normalized growth,"locus YKL048C, strain ELM1, hits give low values",0.94
same,normalized growth,"locus YKL067W, strain YNK1, hits give low values",0.89
same,normalized growth,"locus YKL101W, strain HSL1, hits give low values",0.892
same,normalized growth,"locus YKL193C, strain SDS22, hits give low values",0.937
same,normalized growth,"locus YKL203C, strain TOR2, hits give low values",0.923
same,normalized growth,"locus YLR113W, strain HOG1, hits give low values",0.846 (active)
same,normalized growth,"locus YLR133W, strain CKI1, hits give low values",0.913
same,normalized growth,"locus YLR403W, strain SFP1, hits give low values",0.849
same,normalized growth,"locus YML070W, strain DAK1, hits give low values",0.847
same,normalized growth,"locus YMR001C, strain CDC5, hits give low values",0.938
same,normalized growth,"locus YMR205C, strain PFK2 (second series), hits give low values",0.897
same,normalized growth,"locus YMR277W, strain FCP1, hits give low values",0.943
same,normalized growth,"locus YNL006W, strain LST8, hits give low values",0.954
same,normalized growth,"locus YNL020C, strain ARK1, hits give low values",0.885
same,normalized growth,"locus YNL161W, strain CBK1, hits give low values",0.952
same,normalized growth,"locus YNL183C, strain NPR1, hits give low values",0.898
same,normalized growth,"locus YNL207W, strain RIO2, hits give low values",0.922
same,normalized growth,"locus YNL222W, strain SSU72, hits give low values",0.942
same,normalized growth,"locus YNL307C, strain MCK1 (second series), hits give low values",0.899
same,normalized growth,"locus YOL078W, strain AVO1, hits give low values",0.941
same,normalized growth,"locus YOL136C, strain PFK27, hits give low values",0.877
same,normalized growth,"locus YOR061W, strain CKA2, hits give low values",0.89
same,normalized growth,"locus YOR119C, strain RIO1, hits give low values",0.889
same,normalized growth,"locus YOR231W, strain MKK1, hits give low values",0.9
same,normalized growth,"locus YOR329C, strain SCD5, hits give low values",0.948
same,normalized growth,"locus YPL031C, strain PHO85, hits give low values",0.82
same,normalized growth,"locus YPL153C, strain RAD53, hits give low values",0.841
same,normalized growth,"locus YPL204W, strain HRR25, hits give low values",0.856
same,normalized growth,"locus YPL209C, strain IPL1, hits give low values",0.942
same,normalized growth,"locus YPL256C, strain CLN2, hits give low values",0.908
same,normalized growth,"locus YPR025C, strain CCL1, hits give low values",0.951
same,normalized growth,"locus YPR106W, strain ISR1, hits give low values",0.953
same,normalized growth,"locus YPR111W, strain DBF20, hits give low values",0.942
same,normalized growth,"strain NNK1, hits give low values",0.94
same,normalized growth,"strain TSCII, hits give low values",0.934
